# Test results as given in PubChem BioAssay.
# The source made the active and inactive calls.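 The calls were made as follows, unless noted: active = inhibition of the reporter signal at or above 50%; inactive = inhibition below 50%.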
# How the values were obtained:
# [1] = inhibitors of TNFa-induced NFkB p65 translocation, primary screen, imaging, HUVEC, MLSMR starter and 10KST1 sets (AID 438;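 active = inhibition above 20% together with a positive visual image hit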;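 also: compound added about 3h40 before a 20 min TNFalpha stimulation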;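 as to inhibition: signal is the nuclear over cytoplasmic p65 intensity ratio per well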); conditions: HUVEC TNFa-induced p65 nuclear translocation; cell count: measured here: nuclei count (cytotoxicity indicator), at 2.08 µM; inhibition: at 2 µM, stronger effect = higher value, 0% TNFa-plus-vehicle, 100% no-TNFa wells
# [2] = reduction of polyQ htt aggregates in cells – imaging, exon1htt(103Q)mCFP cells, high-content imaging, primary screen (AID 483;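 active = visual image review flags a hit and inhibition of aggregation exceeds 20%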;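 also: compound exposure lasted 3 days before fixation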;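 as to nuclei count: percent of the per-plate median nuclei count of sample wells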); conditions: exon1htt(103Q)mCFP cell line, aggregate imaging, at 2 µM; inhibition of aggregation: stronger effect = higher value; nuclei count: measured here: cell count, toxicity
# [3] = endothelial E-selectin expression blockers – imaging, HUVEC, immunofluorescence, MLSMR starter and 10KST1 sets, primary screen (AID 487;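 active = visually confirmed hit in the image check and inhibition above 20%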;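 as to inhibition: signal is fraction of cell area covered by stained E-selectin grains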;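 as to nuclei count: 100% = median nuclei count of all wells on the same plate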); conditions: HUVEC TNFalpha-induced E-selectin immunofluorescence imaging, at 2 µM; inhibition: stronger effect = higher value; nuclei count: measured here: cell number, toxicity
# [4] = Primary imaging screen for DUSP6 inhibitors that restore phospho-Erk in transfected HeLa cells, chemical complementation (AID 609;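 active = compounds giving at least 50% inhibition in the cell-based MKP-3 phosphatase rescue imaging test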;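 as to inhibition: phospho-Erk level distribution per well compared with pooled transfected vehicle control wells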); conditions: HeLa MKP-3 transfected, phospho-Erk imaging KS statistic, at 10 µM, cells stimulated with TPA for 15 min
# [5] = target: Dual specificity protein phosphatase 6 (Homo sapiens) (UniProt Q16828); assay: as above; conditions: HeLa MKP-3 transfected, phospho-Erk imaging KS statistic; at 10 µM; stronger effect = higher value; cells stimulated with TPA for 15 min
# [6] = target: Voltage-gated potassium channel subunit beta-2 (Rattus norvegicus) (UniProt P62483); assay: inhibitors of rat Kvbeta2 reductase activity – biochemical, NADPH fluorescence, primary screen (AID 622;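 active = fluorescence slope higher than the sample average by over 3 SD, cut at about -0.22 in these data, passing the limit was not always enough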;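 also: slope of raw intensity against log time taken from 70 to 1610 s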); conditions: recombinant KvBeta, 4-cyanobenzaldehyde reduction, at 10 µM, stronger effect = higher value
# [7] = target: Voltage-gated potassium channel subunit beta-2 (Rattus norvegicus) (UniProt P62483); assay: enhancers of rat Kvbeta2 NADPH turnover – biochemical, NADPH fluorescence, primary screen (AID 623;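 active = NADPH fluorescence slope more negative than the mean of all samples by about 3 SD, 99.7% confidence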;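 also: fluorescence intensity change per second fitted from 20 to 320 s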); conditions: Recombinant KvBeta, NADPH fluorescence decrease slope, 10 min; at 10 µM; stronger effect = lower value
# [8] = target: Alpha-2C adrenergic receptor (Homo sapiens) (UniProt P18825); assay: compounds altering alpha2C-coupled GIRK flux – cell-based, HEK293 alpha2C/GIRK1/2, thallium flux, primary screen (AID 624;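 active = fluorescence slope after compound addition differing from the mean of all screened samples at 99.7% confidence, in either direction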;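 also: slope of fluorescence ratio to pre-addition baseline per second over 15 to 24 s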); conditions: thallium flux BTC fluorescence, at 10 µM, actives lie on both sides
# [9] = target: Muscarinic acetylcholine receptor M4 (Homo sapiens) (UniProt P08173); assay: M4-linked GIRK flux change, two-sided – cell-based, HEK293 M4/GIRK, thallium flux, BTC-AM, M4 allosteric agonist project, primary screen (AID 625;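 active = fluorescence slope after compound addition differing from the mean of all tested samples at 99.7% confidence, mostly higher but some lower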;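 also: thallium influx through GIRK channels coupled to M4 in HEK293 cells with BTC-AM dye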); conditions: at 10 µM, actives lie on both sides
# [10] = inhibitors of larval lipid processing in zebrafish, primary screen, whole organism, PED6 fluorescence, gall bladder and intestine (AID 686;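 active = a full or partial loss of lipid-probe fluorescence in the fish gall bladder, intestine or both, judged by eye; inactive = no fluorescence loss, or compound toxic to the fish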;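 also: larvae 5 to 7 days old with five fish per well; signal comes from phospholipase A2 cleavage of quenched PED6 carried via bile; overnight exposure to compound and PED6 before scoring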); conditions: Zebrafish larvae PED6 lipid processing, fluorescence scoring; screened at 20 µM (by protocol)
# [11] = loss of swimming-algae plug formation – whole organism, Chlamydomonas reinhardtii, WT vs cilia-less mutant, absorbance, 96-well, primary screen (AID 463189;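 active = inhibition at or above 50% relative to wild type and mutant plate controls; inactive = inhibition below 50%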;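 also: 0% = wild type cc124 cells in DMSO and 100% = ciliumless bld1 mutant cells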); conditions: Chlamydomonas reinhardtii gravitaxis, OD600 absorbance, 2 days; at 10 µM; stronger effect = higher value
# [12] = blockers of RIG-like receptor reporter activation – cell-based, Sendai virus stimulus, luciferase, 10K MLSCN set, TLR/RLR signaling modifier project, primary screen (AID 602276;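 active = inhibition at or above 50% at 10 µM; inactive = inhibition below 50%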;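 also: firefly luciferase from ISG56 promoter only with Renilla not read in this screen; 0% = Sendai virus plus DMSO and 100% = medium plus DMSO without virus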); conditions: HEK293 RL24 IRF3 luciferase reporter, at 10 µM, stronger effect = higher value
# [13] = TLR3 IRF3 reporter activation blockers – cell-based, poly I:C stimulus, luciferase, 10K MLSCN set, primary screen (AID 602277); conditions: HEK293-TLR3 RL24 IRF3 luciferase reporter, at 10 µM, stronger effect = higher value
# [14] = measured here: cell density z-score
# [15] = measured here: nuclear c-Myc green intensity z-score
# [16] = measured here: nuclear pErk red intensity z-score, stronger effect = higher value
# Sequence of Dual specificity protein phosphatase 6 (Homo sapiens) (Q16828 whole entry, looked up): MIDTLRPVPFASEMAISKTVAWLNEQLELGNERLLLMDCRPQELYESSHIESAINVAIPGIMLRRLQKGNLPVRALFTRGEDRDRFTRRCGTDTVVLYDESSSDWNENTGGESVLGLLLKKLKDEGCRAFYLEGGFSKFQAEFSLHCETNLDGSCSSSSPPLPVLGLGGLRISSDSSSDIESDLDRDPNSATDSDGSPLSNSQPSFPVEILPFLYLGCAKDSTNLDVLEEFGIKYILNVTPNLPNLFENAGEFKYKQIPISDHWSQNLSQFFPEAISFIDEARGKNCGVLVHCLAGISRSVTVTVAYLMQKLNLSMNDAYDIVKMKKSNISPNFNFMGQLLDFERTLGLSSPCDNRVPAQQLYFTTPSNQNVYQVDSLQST
# Sequence of Muscarinic acetylcholine receptor M4 (Homo sapiens) (P08173 whole entry, looked up): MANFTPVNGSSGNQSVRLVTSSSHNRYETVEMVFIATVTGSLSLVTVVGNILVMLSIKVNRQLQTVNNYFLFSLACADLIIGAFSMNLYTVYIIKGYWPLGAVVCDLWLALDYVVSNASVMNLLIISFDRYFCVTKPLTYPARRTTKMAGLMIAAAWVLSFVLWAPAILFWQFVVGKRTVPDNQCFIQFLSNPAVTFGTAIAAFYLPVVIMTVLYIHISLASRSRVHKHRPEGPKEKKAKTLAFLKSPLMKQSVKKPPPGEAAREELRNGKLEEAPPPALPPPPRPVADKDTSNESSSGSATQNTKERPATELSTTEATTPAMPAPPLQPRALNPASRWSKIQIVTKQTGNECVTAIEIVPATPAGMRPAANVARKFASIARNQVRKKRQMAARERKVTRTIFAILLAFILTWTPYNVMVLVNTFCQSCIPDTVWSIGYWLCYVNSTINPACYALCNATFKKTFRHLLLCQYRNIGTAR
# Sequence of Voltage-gated potassium channel subunit beta-2 (Rattus norvegicus) (P62483 whole entry, looked up): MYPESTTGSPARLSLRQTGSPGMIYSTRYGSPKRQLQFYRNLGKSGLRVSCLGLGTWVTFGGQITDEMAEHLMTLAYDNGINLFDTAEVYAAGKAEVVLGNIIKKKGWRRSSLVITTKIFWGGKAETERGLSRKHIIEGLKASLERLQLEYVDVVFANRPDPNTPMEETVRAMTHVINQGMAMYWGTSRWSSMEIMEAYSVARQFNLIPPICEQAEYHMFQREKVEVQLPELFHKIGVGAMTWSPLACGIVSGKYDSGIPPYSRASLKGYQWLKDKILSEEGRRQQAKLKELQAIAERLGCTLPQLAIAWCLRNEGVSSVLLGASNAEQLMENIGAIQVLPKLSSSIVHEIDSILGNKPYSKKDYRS
# Sequence of Alpha-2C adrenergic receptor (Homo sapiens) (P18825 whole entry, looked up): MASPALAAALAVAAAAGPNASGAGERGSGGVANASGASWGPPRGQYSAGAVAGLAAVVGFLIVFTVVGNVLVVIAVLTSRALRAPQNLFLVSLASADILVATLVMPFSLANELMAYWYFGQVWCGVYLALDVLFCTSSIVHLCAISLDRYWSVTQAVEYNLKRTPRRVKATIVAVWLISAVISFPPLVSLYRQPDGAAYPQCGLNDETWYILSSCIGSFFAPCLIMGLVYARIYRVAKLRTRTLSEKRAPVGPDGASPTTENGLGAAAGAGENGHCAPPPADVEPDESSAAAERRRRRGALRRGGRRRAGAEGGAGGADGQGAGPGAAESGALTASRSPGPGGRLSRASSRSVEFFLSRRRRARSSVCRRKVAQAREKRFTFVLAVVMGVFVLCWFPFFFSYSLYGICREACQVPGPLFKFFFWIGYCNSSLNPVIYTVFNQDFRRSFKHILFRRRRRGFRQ
Compound,cell count [1],inhibition [1],inhibition of aggregation [2],nuclei count [2] [%],inhibition [3],nuclei count [3] [%],"z-score [4, 14]","z-score [4, 15]","z-score [4, 16]",inhibition [5],fluorescence slope [6],NADPH fluorescence slope [7],slope [8],fluorescence slope [9],outcome [10],inhibition [11],inhibition [12],inhibition [13]
CCOC(=O)c1[nH]c2cc(OC)c(OC)cc2c1NC(=O)C(C)N1CCN(Cc2ccccc2)CC1 (stereo not given),541,-4.7% (inactive),10.2% (inactive),106,-11.1% (inactive),140,0.355,-0.877,-1.74,13.9% (inactive),-0.0434 (active),2.3e-06 (inactive),0.00443 (inactive),0.00565 (inactive),inactive,19.7% (inactive),-0.312% (inactive),3.3% (inactive)
CN1C(=O)c2c(sc3c2CCCC3)NC1c1ccccc1O (stereo not given),432,-5.1% (inactive),-1.6% (inactive),97.6,-128% (inactive),136,1.59,-1.82,0.821,-2.59% (inactive),-0.47 (inactive),-0.000117 (inactive),0.00476 (inactive),0.00402 (inactive),inactive,15.4% (inactive),-8.68% (inactive),-24.4% (inactive)
COc1ccccc1C1(CC(=O)N2CCOCC2)CCOC(C(C)C)C1 (stereo not given),506,-6.5% (inactive),-10.9% (inactive),102,3.2% (inactive),131,0.755,0.316,1.01,5.95% (inactive),-0.414 (inactive),-4.7e-05 (inactive),0.00593 (inactive),0.00519 (inactive),inactive,12.8% (inactive),-1.02% (inactive),-0.559% (inactive)
Cc1cc(N2C(=O)C(=O)/C(=C(/O)c3ccc(F)cc3)C2c2ccc(F)cc2)no1 (stereo not given),430,-7.1% (inactive),10.1% (inactive),60.9,-108% (inactive),122,-1.41,1.25,1.07,1.04% (inactive),-0.407 (inactive),-3.1e-05 (inactive),0.00571 (inactive),0.0056 (inactive),inactive,0.694% (inactive),14.8% (inactive),7.49% (inactive)
COc1cccc(NC(=O)CC2SC(=Nc3ccccc3)NC2=O)c1 (stereo not given),593,2.2% (inactive),32.9% (inactive),84.1,-29.5% (inactive),132,-0.312,-0.394,0.335,9.91% (inactive),-0.37 (inactive),-1.5e-05 (inactive),0.00453 (inactive),0.00596 (inactive),inactive,32.2% (inactive),-8.37% (inactive),97.6% (active)
